# Experimental data: PubChem BioAssay (EPA / NIEHS)
# “And” between values parts separate entries of the source, which are not always exact repeats. Equal values may be shown once. Inconclusive results are not listed. The source made the active and inactive calls. How the source made its calls: active means hit-call score of the fitted dose curve at least 0.9, where 1 is the maximum; inconclusive means response in the unintended direction; inactive means score below 0.9.
# Experiments:
# [1] = ACEA_AR_agonist_AUC_viability: ACEA Biosciences xCELLigence Real-Time Cell Analysis on Androgen Receptor Agonism for Viability (AID 2283775);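 on AC50: viability read 80 hours after compound addition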
# Procedure, shortened: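 Read-out is area under the impedance curve at 80 h post-dose in 22Rv1 cells, with DMSO as baseline and signal loss taken as reduced viability. Compounds ran in duplicate from 100 uM final.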
# [2] = ACEA_AR_antagonist_AUC_viability: ACEA Biosciences xCELLigence Real-Time Cell Analysis on Androgen Receptor Antagonism for Viability (AID 2283776);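 further: 22Rv1 human prostate cancer cells growing on impedance electrode plates; area under impedance growth curve at 80 h after dosing as viability; hits lower the growth signal relative to DMSO meaning cytotoxicity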
# Procedure, shortened: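 Real-time electrical impedance tracks 22Rv1 proliferation after continuous compound exposure (top 100 uM final, 1:4 steps, 8 concentrations). The 80 h area-under-curve serves as the cytotoxicity readout relative to DMSO.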
# [3] = tested on: zebrafish Androgen Receptor (AR), gene 100005148; assay: ATG_zfAR_XSP1: Attagene TRANS-FACTORIAL Multi-Species (XSP1) HepG2 Assay for zebrafish Androgen Receptor (AR) (AID 2283771)
# Procedure, shortened: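 HepG2 cells were transiently transfected with a zebrafish AR-GAL4 reporter system and partially stimulated with 3 nM 6-alpha-fluorotestosterone. Reporter mRNA was measured after 24 h dosing by RT-PCR with capillary electrophoresis, and gain-of-signal was fitted relative to DMSO.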
# [4] = target: zebrafish Estrogen Receptor (ESR1), esr1 (gene 259252) (UniProt P57717); assay: ATG_zfER1_XSP1: Attagene TRANS-FACTORIAL Multi-Species (XSP1) HepG2 Assay for zebrafish Estrogen Receptor (ESR1) (AID 2283772)
# Procedure, shortened: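 HepG2 cells were transiently transfected with multiplexed GAL4-UAS reporter units driven by chimeric NR-GAL4 proteins, dosed for 24 h with 3 nM 6-alpha-fluorotestosterone present, and reporter mRNA quantified by RT-PCR and capillary electrophoresis versus DMSO.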
# [5] = tested on: zebrafish Estrogen Receptor (ESR2B), gene 317733; assay: ATG_zfER2b_XSP1: Attagene TRANS-FACTORIAL Multi-Species (XSP1) HepG2 Assay for zebrafish Estrogen Receptor (ESR2B) (AID 2283773)
# Procedure, shortened: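 HepG2 cells transiently transfected with GAL4-UAS reporter units for chimeric zebrafish ER2b-Gal4, with 3 nM 6-alpha-fluorotestosterone present; reporter mRNA measured 24 h after dosing by RT-PCR and capillary electrophoresis, gain versus DMSO.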
# [6] = tested on: frog Estrogen Receptor (ESR2), gene 100174814; assay: ATG_frER2_XSP1: Attagene TRANS-FACTORIAL Multi-Species (XSP1) HepG2 Assay for frog Estrogen Receptor (ESR2) (AID 2283774)
# Procedure, shortened: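 HepG2 cells transiently transfected with GAL4-UAS reporter units expressing chimeric frog ER-Gal4; 3 nM 6-alpha-fluorotestosterone present. After 24 h dosing, reporter mRNA quantified by RT-PCR and capillary electrophoresis; gain-of-signal fitted relative to DMSO.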
# [7] = tested on: frog Estrogen Receptor (ESR1), gene 398734; assay: ATG_frER1_XSP1: Attagene TRANS-FACTORIAL Multi-Species (XSP1) HepG2 Assay for frog Estrogen Receptor (ESR1) (AID 2283777)
# Procedure, shortened: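 HepG2 cells transiently transfected with frog ER–GAL4 chimera and GAL4-UAS reporter, with 3 nM 6-alpha-fluorotestosterone present; 24 h dosing, reporter mRNA quantified by RT-PCR and capillary electrophoresis, gain of signal versus DMSO.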
# [8] = tested on: zebrafish Estrogen Receptor (ESR2A), gene 317734; assay: ATG_zfER2a_XSP1: Attagene TRANS-FACTORIAL Multi-Species (XSP1) HepG2 Assay for zebrafish Estrogen Receptor (ESR2A) (AID 2283778)
# Procedure, shortened: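 HepG2 cells transiently transfected with GAL4-UAS reporter units driven by a zebrafish ESR2A–Gal4 chimera; 24 h compound exposure with 3 nM 6-alpha-fluorotestosterone present. Reporter mRNA measured by RT-PCR with fluorescent capillary electrophoresis, fitted positive versus DMSO.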
# [9] = target: chicken Estrogen Receptor (ESR1), ESR1 (gene 396099) (UniProt P06212); assay: ATG_chERa_XSP1: Attagene TRANS-FACTORIAL Multi-Species (XSP1) HepG2 Assay for chicken Estrogen Receptor (ESR1) (AID 2283779)
# Procedure, shortened: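 HepG2 cells transiently transfected with GAL4-UAS reporter units for chimeric chicken ERα-Gal4, dosed 24 h with 3 nM 6-alpha-fluorotestosterone present. Reporter mRNA by RT-PCR and capillary electrophoresis; gain-of-signal fit versus DMSO.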
# [10] = tested on: turtle Estrogen Receptor (ESR1), gene 101933533; assay: ATG_trERa_XSP1: Attagene TRANS-FACTORIAL Multi-Species (XSP1) HepG2 Assay for turtle Estrogen Receptor (ESR1) (AID 2283781)
# Procedure, shortened: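 Turtle ERa as a GAL4 chimera in transiently transfected HepG2 cells; reporter mRNA quantified 24 h after dosing by RT-PCR and capillary electrophoresis. 3 nM 6-alpha-fluorotestosterone present; gain of signal versus DMSO.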
# [11] = ACEA_ER_AUC_viability: ACEA Biosciences xCELLigence Real-Time Cell Analysis on Estrogen Receptor Agonism for Viability (AID 2283782);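 further: hit means loss of impedance signal meaning reduced cell growth or viability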
# Procedure, shortened: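 T47D cells preconditioned in phenol red-free RPMI with charcoal-stripped FBS, then dosed with 8-point 1:4 series from 100 uM (up to 0.5% DMSO). Impedance monitored up to ~80 h; area-under-curve loss versus DMSO taken as viability.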
# [12] = target: Estrogen receptor (Homo sapiens) (UniProt P03372); assay: ATG_hERa_XSP1: Attagene TRANS-FACTORIAL Multi-Species (XSP1) HepG2 Assay for human Estrogen Receptor (ESR1) (AID 2283780)
# Procedure, shortened: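 HepG2 cells transiently transfected with GAL4-UAS reporter units and chimeric NR-Gal4 constructs; 24 h after dosing, reporter mRNA quantified by RT-PCR and capillary electrophoresis. Medium contained 3 nM 6-alpha-fluorotestosterone; activity fitted as gain-of-signal versus DMSO.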
# Sequence of chicken Estrogen Receptor (ESR1), ESR1 (gene 396099) (P06212 whole entry, looked up, the tested form may be a part): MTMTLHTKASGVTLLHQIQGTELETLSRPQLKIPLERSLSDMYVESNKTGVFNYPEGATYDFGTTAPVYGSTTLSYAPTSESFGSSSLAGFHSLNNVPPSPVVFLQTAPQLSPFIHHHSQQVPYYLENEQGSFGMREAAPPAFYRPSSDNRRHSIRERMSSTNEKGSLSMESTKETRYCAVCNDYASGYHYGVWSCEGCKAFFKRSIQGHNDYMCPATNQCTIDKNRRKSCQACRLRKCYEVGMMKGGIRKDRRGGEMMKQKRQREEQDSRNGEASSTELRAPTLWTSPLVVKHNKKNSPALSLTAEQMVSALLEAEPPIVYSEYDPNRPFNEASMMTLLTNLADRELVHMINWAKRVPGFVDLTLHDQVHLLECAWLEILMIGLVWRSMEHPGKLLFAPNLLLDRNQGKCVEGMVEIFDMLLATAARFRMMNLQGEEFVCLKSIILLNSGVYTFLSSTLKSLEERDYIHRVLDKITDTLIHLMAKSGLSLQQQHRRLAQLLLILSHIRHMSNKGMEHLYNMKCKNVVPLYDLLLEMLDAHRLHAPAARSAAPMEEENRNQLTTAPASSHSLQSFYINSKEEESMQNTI
# Sequence of zebrafish Estrogen Receptor (ESR1), esr1 (gene 259252) (P57717 whole entry, looked up, the tested form may be a part): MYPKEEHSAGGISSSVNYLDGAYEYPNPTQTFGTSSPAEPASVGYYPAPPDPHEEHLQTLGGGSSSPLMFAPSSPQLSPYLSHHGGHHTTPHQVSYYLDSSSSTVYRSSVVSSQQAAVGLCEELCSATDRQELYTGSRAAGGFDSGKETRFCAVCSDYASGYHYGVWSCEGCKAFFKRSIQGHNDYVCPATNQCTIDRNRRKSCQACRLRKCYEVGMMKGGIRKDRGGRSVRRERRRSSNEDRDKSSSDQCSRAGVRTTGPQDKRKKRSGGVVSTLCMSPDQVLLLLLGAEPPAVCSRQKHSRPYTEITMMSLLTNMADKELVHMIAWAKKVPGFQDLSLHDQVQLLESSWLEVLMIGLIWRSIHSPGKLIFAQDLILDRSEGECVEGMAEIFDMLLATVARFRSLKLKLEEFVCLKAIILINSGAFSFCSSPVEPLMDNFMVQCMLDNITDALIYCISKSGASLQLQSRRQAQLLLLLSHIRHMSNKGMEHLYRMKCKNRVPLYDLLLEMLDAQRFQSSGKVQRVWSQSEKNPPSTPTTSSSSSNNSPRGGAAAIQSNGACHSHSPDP
# Sequence of Estrogen receptor (Homo sapiens) (P03372 whole entry, looked up, the tested form may be a part): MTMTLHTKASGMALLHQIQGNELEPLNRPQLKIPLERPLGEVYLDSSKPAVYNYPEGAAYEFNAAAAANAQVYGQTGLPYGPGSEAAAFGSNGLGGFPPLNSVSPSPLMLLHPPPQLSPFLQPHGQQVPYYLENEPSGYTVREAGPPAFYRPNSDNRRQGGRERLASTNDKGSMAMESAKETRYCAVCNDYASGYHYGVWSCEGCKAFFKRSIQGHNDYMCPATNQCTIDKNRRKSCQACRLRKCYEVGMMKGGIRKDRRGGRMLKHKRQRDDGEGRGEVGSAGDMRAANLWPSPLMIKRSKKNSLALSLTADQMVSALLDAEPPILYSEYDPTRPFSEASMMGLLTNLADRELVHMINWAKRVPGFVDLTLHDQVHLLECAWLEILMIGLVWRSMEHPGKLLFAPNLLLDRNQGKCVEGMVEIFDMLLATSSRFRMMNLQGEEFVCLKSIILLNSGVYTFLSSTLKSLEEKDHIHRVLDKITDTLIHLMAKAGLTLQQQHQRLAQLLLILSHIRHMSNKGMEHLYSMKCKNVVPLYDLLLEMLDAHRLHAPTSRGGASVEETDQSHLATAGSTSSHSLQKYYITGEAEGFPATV
smiles,measurement,setting,value
Oc1cccc2cccnc12,AC50,[1],22.3 µM (active) and 6.75 µM (active)
same,AC50,[2],18.6 µM (active) and 9.5 µM (active)
O=C1CCCN1,outcome,[1],inactive
O=[N+]([O-])c1ccc(O)c([N+](=O)[O-])c1,AC50,[1],50 µM (active)
same,AC50,[2],50 µM (active)
Cc1ccccc1C(=O)Nc1cccc(OC(C)C)c1,outcome,[1],inactive
same,outcome,[2],inactive
CC(=O)[O][Hg][c]1ccccc1,AC50,[1],1.68 µM (active)
same,AC50,[2],1.63 µM (active)
CC12CC1(C)C(=O)N(c1cc(Cl)cc(Cl)c1)C2=O (stereo not given),outcome,[3],inactive
same,outcome,[4],inactive
same,AC50,[5],60.6 µM (active)
same,AC50,[6],24.7 µM (active)
same,outcome,[1],inactive
same,AC50,[2],81 µM (active)
same,outcome,[7],inactive
same,outcome,[8],inactive
same,AC50,[9],100 µM (active)
same,AC50,[10],30.9 µM (active)
CC(C#N)CCC#N (stereo not given),outcome,[1],inactive
O=C(NCO)NCO,outcome,[1],inactive
same,outcome,[2],inactive
O=C(OC1CCCCC1)c1ccccc1C(=O)OC1CCCCC1,outcome,[1],inactive
COc1cc(OC)nc(NC(=O)NS(=O)(=O)c2ncccc2C(=O)N(C)C)n1,AC50,[1],1.74 µM (active)
O=C/C=C/c1ccccc1,outcome,[1],inactive
same,outcome,[2],inactive
CC(C)(C)CC(C)(C)c1ccc(O)cc1,outcome,[3],inactive
same,AC50,[5],1.7 µM (active)
same,AC50,[6],2.75 µM (active)
same,AC50,[1],10.4 µM (active)
same,AC50,[2],8.78 µM (active)
same,AC50,[7],1.86 µM (active)
same,outcome,[8],inactive
same,AC50,[9],2.21 µM (active)
same,AC50,[10],2.15 µM (active)
same,AC50,[11],21.2 µM (active) and 21.4 µM (active) and 21.5 µM (active)
CC1(C)CCC(Cc2ccc(Cl)cc2)C1(O)Cn1cncn1 (stereo not given),AC50,[3],165 µM (active)
same,outcome,[4],inactive
same,AC50,[5],27.7 µM (active)
same,AC50,[6],26.3 µM (active)
same,outcome,[1],inactive
same,outcome,[2],inactive
same,outcome,[7],inactive
same,outcome,[8],inactive
same,AC50,[9],1.35 µM (active)
same,AC50,[12],5.17 µM (active)
same,outcome,[10],inactive
same,AC50,[11],74.5 µM (active)
O=C(O)C(F)(F)C(F)(F)C(F)(F)C(F)(F)C(F)(F)C(F)(F)F,outcome,[1],inactive
same,outcome,[2],inactive
